Laboratory results: article PMC5540273 (PLoS ONE, 2017)

Test system: CAMK4
Conditions: concentration: 1 μM, replicates: in singlicate; n = 1
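Further: KINOMEscan kinase panel screen.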

Structure (SMILES) | %Inh [%]
Oc1ccc2ncnc(Nc3ccc(OCc4ccccc4)cc3)c2c1 [GI262866] | 0
FC(F)(F)c1ccc(-c2cc(-c3c[nH]nc3-c3ccccn3)ccn2)cc1 [GW599550] | 0
CCc1nc(-c2cccc(C)c2)c(-c2ccnc(NC(=O)c3ccccc3)c2)s1 | 0
CN1c2ccc(-c3ccc(C(=O)NCCO)cc3)cc2-c2[nH]ncc2S1(=O)=O | 0
O=C(c1ccc(-c2cc(-c3c[nH]nc3-c3ccccn3)ccn2)cc1)N1CCCC1 [GW792479] | 0
COc1ccc(-c2oc3ncnc(N)c3c2-c2ccc(OC)cc2)cc1 [SB-589132] | 13
CCc1nc(-c2cccc(N(C)S(=O)(=O)c3ccccc3)c2)c(-c2ccnc(Nc3ccc(N4CCN(C(C)=O)CC4)nc3)n2)s1 [GSK1645895] | 0
Fc1cccc(COc2ccc(Nc3ncnc4cc[nH]c34)cc2Cl)c1 | 0
Cl.c1ccc(Cn2ncc3cc(Nc4ncnc5ccccc45)ccc32)cc1 [GW273749] | 0
COC(=O)c1cccc(NC(=O)NCCNc2ccnc(Nc3ccc(F)cc3)n2)c1 [GSK1379883] | 0
Cl.c1ccc(Cn2ccc3cc(Nc4ncnc5ccccc45)ccc32)cc1 [GW275568] | 0
COc1ccc(Nc2nccc(N3CCC(NC(=O)c4cccc(NC(C)=O)c4)C3)n2)cc1 (stereo not drawn) [GSK1379732] | 3
Nc1nccc2scc(-c3ccc4c(c3)CCN4C(=O)Cc3cc(F)ccc3F)c12 [GSK2587663] | 0
Fc1ccc(Nc2nccc(-c3c(-c4ccc(Cl)cc4)nn4ncccc34)n2)cc1F [GW829058] | 0
CS(=O)(=O)CCNCc1ccc(-c2ccc3ncnc(Nc4ccc(OCc5ccccc5)c(Cl)c4)c3c2)o1.Cl [GW574783] | 0
Cn1ccc2ncnc(Oc3ccc(NC(=O)Nc4cccnc4)c(Cl)c3)c21 | 0
COc1ccc(NC(=O)c2ccc(-c3cc(-c4nnc(C)o4)ccc3C)cc2)cc1 [GW595885] | 0
NC(=O)c1sc(-n2cnc3ccccc32)cc1OCc1ccccc1F [GSK1024306] | 0

Structure (SMILES) | %Inh [%]
Fc1ccc(-c2ncn(CCCNCc3ccccc3)c2-c2ccncc2)cc1 | 4
CCC(CC)(CC)n1cnc2c(N)ncnc21 [SKF-97620] | 8
N#Cc1ccc(Oc2ccc(Nc3ncnc4cc[nH]c34)cc2Cl)cc1 | 3
O=C(Nc1n[nH]c2nc(-c3ccco3)c(Br)cc12)c1ccc(CN2CCCC2)cc1.O=C(O)[C@H](O)[C@@H](O)C(=O)O [SB-742352] | 0
COc1ccc(-c2nc3n(c2-c2ccncc2)CCC3)cc1 [SKF-104493] | 0
O=C(NCCCN1CCCC1=O)c1cnc(NCc2cc(Cl)ccc2Cl)nc1NC1CCNCC1 | 0
O=C(Nc1ccccc1)Nc1ccc(Oc2ccc3nccn3n2)cc1 | 29
CCCc1ccc(S(=O)(=O)NC2CCN(c3ccnc(Nc4ccc(OC)cc4)n3)C2)cc1 (stereo not drawn) [GSK1379737] | 0
COC(=O)c1c(-c2ccccc2)c2cc(Cl)ccc2c(=O)n1Cc1ccc(S(C)(=O)=O)cc1 | 0
CC(C)N1CCC(n2cnc(-c3ccc(F)cc3)c2-c2ccnc(N)n2)CC1 [SB-223132] | 0
Nc1n[nH]c2nnc(-c3ccccc3)cc12 [SB-517389] | 0
C[C@H]1CC[C@@H](C(=O)Nc2ccccc2)CN1c1cc(-c2ccc3c(N)n[nH]c3c2)nc(N)n1 [GSK2283293] | 0
CN1CCC(n2cnc(-c3ccc(F)cc3)c2-c2ccnc(NC3CCNCC3)n2)CC1 [SB-229482] | 7
Fc1cccc(COc2ccc(Nc3ncnc4sc(-c5ccc[nH]5)cc34)cc2Cl)c1 [GW707818] | 5
O=C(Nc1ccccc1F)NC1CCN(c2ccnc(Nc3ccc(F)cc3)n2)C1 (stereo not drawn) [GSK1379722] | 0
Clc1ccc(-c2cc(-c3c[nH]nc3-c3ccccn3)ccn2)cc1 [GW681251] | 0
COc1cc2ncnc(Nc3ccc(OCc4ccccc4Br)c(Cl)c3)c2cc1OC.Cl [GI261590] | 0
Cl.Cl.c1ccc(-c2cc3ccncc3cc2OC2CCNCC2)cc1 [GSK1122999] | 43
